From PubChem BioAssay (NCATS) come the findings set out here.

Each structure is given as a SMILES string. Results filed as inconclusive are left out. Activity calls are given as the source filed them. Calls come from the whole dose curve.

In the assay the target is Retinoic acid receptor RXR-alpha (Homo sapiens) (UniProt P19793). The assay is described as follows: qHTS assay for small molecule agonists of retinoid X receptor alpha signaling (AID 588544).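 Note: 0% = DMSO basal wells and 100% = reference agonist.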 The note with it: HEK293T RXRa-UAS-bla, beta-lactamase reporter, 18 h; series mostly up to 76.7 µM; activation: at the top concentration. On the technique in general: In qHTS, concentration-response curves come from the screen itself.
Sequence of Retinoic acid receptor RXR-alpha (Homo sapiens) (P19793 whole entry, looked up): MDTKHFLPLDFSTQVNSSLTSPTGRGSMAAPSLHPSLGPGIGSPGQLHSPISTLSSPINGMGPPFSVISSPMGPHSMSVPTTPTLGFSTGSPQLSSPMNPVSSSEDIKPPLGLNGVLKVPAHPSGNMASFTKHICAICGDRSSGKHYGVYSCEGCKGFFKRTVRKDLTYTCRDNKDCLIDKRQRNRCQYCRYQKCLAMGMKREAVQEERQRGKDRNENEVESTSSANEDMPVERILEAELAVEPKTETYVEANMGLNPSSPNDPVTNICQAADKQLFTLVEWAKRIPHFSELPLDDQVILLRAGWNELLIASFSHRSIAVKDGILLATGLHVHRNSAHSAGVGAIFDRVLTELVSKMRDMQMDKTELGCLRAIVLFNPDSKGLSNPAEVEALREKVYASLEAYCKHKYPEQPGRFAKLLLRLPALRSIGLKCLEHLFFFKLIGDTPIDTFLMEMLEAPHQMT
`Oc1cccc(Cl)c1Cl`: the “activation” value is 5.64% (inactive).
Same read-out and setting: next, `CCC/C=N/O`: 6.58% (inactive); `Cc1cnc[nH]1`: -0.514% (inactive).
For `CN(C)N=O`, the “activation” value is 6.09% (inactive).
Still for that read-out and setting: as for `COc1c(C(C)(C)C)cc([N+](=O)[O-])c(C)c1[N+](=O)[O-]`, the figure is 15.9% (inactive); as for `C=C(Cl)CCl`, 6.4% (inactive).
Still for that read-out and setting: next, `ClCCOCOCCCl`: 12.1% (inactive).
`CC12CC1(C)C(=O)N(c1cc(Cl)cc(Cl)c1)C2=O` (stereo not drawn): the result was inactive.
With `CC(C)(Cl)[N+](=O)[O-]`, the “activation” value was 2.89% (inactive).
Same read-out and setting: as for `Cl/C=C/Cl`, the figure is 5.31% (inactive).
Same read-out and setting: next, `CCCCOCC1CO1` (stereo not drawn): 0.436% (inactive); `O=C(O)c1cccc(Cl)c1`: 3.6% (inactive); `C1CC2OC2CC1C1CO1` (stereo not drawn): 4.51% (inactive).
The same measure, in the same setting: next, `Brc1cccc(-c2ccccc2)c1`: 4.34% (inactive).
For `Oc1c(Cl)cccc1Cl`, the “activation” value was -1.98% (inactive).
Take `ClCCOCCCl`: the “activation” value is 4.4% (inactive).
Same read-out and setting: next, `CCNCC`: 3.76% (inactive).
The same measure, in the same setting: next, `CC(C)C#N`: 5.15% (inactive); `Cl/C=C\Cl`: 12.4% (inactive).
In the case of `c1ccc2c(c1)CCNC2`, the “activation” value was 16.9% (inactive).
As for `CCBr`, the “activation” value was 5.42% (inactive).
For the compound `O=[N+]([O-])c1ccc(Cl)c(Cl)c1Cl`, the “activation” value is -0.942% (inactive).
On the same count and under the same terms, as for `N#CCCC#N`, the figure is 18.3% (inactive); as for `Cc1ccccc1[N+](=O)[O-]`, -1.46% (inactive).
For `OCCBr`, the “activation” value is -2.41% (inactive).
The same measure, in the same setting: as for `C=CC(=O)OCCN(C)C`, the figure is 5.68% (inactive).
On to `CC(C)(C)C(O)(CCc1ccc(Cl)cc1)Cn1cncn1` (stereo not drawn), for which the compound was called inactive.
On to `N#CCCCCC#N`, for which the “activation” value was -0.703% (inactive).
The same measure, in the same setting: as for `CN=C=O`, the figure is 8.22% (inactive); as for `c1ccc(C2CO2)cc1` (stereo not drawn), 8.07% (inactive); as for `CCCCCC[N+](=O)[O-]`, 7.63% (inactive).
Take `OCC(Cl)CCl` (stereo not drawn): the “activation” value was 2% (inactive).
Same read-out and setting: next, `COc1ccc(C=O)cc1`: 0.176% (inactive); `Nc1ccc(Cl)c(Cl)c1`: -9.82% (inactive).
The same measure, in the same setting: as for `CC(=O)[O-].CC(=O)[O-].CC(=O)[O-].[Cr+3]`, the figure is 13.2% (inactive).
Consider `CC(=O)CCC(C)=O`, for which the “activation” value was 4.82% (inactive).
Consider `C=CC(=O)OCC(CC)CCCC` (stereo not drawn), for which the compound was called inactive.
Regarding `CC(C#N)CCC#N` (stereo not drawn), the “activation” value was 2.75% (inactive).
